This is an account of results in ChEMBL document CHEMBL3988442, “University of Dundee, Small-Polar-MMV Screening Library” (2021).

For some of these results: Results with a measured potency or affinity are listed apart.

Set-up in all cases: scale not given: direction of the effect not stated beside the values
Assay [1] deals with Protein translocase subunit SecA (Escherichia coli (strain K12)) (UniProt P10408). The experiment in a line: Assay to Identify E. coli SecA ATPase Inhibitors. Particulars: 30 µM. It is filed as functional.
For assay [2], the target named is T1, Ubiquitin-activating enzyme e1, putative (Leishmania donovani (strain BPK282A1)) (UniProt E9BSI1).
T1 sequence (whole entry): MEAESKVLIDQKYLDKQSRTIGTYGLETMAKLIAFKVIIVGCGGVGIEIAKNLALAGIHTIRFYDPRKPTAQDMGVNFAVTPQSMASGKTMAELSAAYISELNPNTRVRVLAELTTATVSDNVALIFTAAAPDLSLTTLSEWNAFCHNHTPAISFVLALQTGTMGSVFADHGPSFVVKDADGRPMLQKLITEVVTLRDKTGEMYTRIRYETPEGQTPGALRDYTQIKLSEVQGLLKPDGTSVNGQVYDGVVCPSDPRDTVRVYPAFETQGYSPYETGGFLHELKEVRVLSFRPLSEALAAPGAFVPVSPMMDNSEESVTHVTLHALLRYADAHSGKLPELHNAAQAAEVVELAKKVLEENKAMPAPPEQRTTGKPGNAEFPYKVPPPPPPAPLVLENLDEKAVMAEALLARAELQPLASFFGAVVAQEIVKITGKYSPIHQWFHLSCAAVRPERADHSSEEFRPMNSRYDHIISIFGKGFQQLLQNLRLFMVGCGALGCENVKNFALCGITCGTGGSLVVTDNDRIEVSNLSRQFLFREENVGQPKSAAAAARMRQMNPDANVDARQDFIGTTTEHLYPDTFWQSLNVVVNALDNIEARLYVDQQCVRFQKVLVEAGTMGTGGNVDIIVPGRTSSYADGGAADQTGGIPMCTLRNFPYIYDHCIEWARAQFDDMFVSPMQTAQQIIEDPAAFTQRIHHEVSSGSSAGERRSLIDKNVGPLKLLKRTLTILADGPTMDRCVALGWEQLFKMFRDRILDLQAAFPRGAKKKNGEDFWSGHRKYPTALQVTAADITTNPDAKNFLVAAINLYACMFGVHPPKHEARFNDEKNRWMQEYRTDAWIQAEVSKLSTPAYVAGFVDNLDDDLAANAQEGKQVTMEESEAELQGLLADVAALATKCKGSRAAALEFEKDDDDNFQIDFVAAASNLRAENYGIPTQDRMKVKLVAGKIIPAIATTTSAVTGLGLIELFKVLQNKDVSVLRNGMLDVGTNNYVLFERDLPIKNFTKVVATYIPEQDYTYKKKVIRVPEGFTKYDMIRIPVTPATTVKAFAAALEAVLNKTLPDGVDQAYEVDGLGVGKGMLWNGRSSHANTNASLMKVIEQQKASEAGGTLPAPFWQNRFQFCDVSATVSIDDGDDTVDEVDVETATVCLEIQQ
Put plainly: Leishmania donovani Ubiquitin Activating Enzyme (LdE1). As to conditions: 30 µM. It is filed as functional.

The target in assay [3] is T2, Aspartate--tRNA(Asp/Asn) ligase (Mycobacterium tuberculosis (strain ATCC 25618 / H37Rv)) (UniProt P9WFW3). Also: in the data most compounds retested in dose-response had high values.
T2 sequence (whole entry): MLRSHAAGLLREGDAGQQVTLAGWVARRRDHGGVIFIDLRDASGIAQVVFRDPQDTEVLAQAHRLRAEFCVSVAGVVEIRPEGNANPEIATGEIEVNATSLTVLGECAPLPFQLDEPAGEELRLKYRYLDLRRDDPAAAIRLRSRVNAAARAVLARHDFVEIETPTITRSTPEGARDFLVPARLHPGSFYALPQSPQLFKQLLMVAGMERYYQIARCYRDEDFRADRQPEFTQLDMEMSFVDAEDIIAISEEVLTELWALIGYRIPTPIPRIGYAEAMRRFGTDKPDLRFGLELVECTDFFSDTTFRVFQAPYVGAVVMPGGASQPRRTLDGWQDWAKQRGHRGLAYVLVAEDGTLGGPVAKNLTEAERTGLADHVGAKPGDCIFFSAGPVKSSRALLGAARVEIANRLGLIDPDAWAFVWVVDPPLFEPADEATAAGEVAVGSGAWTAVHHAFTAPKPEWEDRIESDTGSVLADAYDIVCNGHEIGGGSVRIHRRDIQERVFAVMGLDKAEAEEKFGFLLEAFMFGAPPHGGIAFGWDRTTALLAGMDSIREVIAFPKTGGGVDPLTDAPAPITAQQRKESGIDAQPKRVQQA
Put plainly: Assay for Asp RNA synthetase-1 from Mycobacterium tuberculosis. It is filed as functional. Particulars: 30 µM.

The target in assay [4] is Sialic acid-binding Ig-like lectin 9 (Homo sapiens) (UniProt Q9Y336). Put plainly: Hs-Siglec9 ALPHAscreen SOP 20170721. Particulars: 10 µM.
The subject of assay [5] is Trypanosoma cruzi. The experiment in a line: Trypanosoma cruzi phosphomannomutase and mannose-1-phosphate guanylyltransferase assay. Type of assay: functional. As to conditions: 10 µM.
In assay [6] the target is T3, Arginase-2, mitochondrial (Homo sapiens) (UniProt P78540).
T3 sequence (whole entry): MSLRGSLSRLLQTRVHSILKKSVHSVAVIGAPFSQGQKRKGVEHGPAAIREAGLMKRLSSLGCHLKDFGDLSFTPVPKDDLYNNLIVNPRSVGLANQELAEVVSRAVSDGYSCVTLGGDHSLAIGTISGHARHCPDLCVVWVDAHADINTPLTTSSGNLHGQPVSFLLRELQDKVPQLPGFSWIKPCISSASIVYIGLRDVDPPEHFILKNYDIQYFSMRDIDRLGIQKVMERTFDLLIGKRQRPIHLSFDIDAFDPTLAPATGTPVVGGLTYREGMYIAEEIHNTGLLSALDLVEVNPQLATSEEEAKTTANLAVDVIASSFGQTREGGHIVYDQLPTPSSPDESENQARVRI
The experiment in a line: in vitro enzyme assay to detect the production of urea directly proportional to the activity of Arginase II. Also: in the data most compounds retested in dose-response had high values. Type of assay: functional. As to conditions: 33.3 µM.

For assay [7], the target named is T4, Proteasome subunit beta (Trypanosoma cruzi) (UniProt O96673).
T4 sequence (whole entry): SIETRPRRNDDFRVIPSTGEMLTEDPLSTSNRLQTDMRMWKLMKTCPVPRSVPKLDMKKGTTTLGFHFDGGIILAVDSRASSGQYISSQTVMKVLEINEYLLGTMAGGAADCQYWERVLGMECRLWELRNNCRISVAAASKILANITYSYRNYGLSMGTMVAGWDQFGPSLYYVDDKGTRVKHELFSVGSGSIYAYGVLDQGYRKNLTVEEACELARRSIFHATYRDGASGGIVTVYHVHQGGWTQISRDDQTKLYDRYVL
The experiment in a line: Trypanosoma cruzi proteasome chymotrypsin-like activity (TcProtChymo) assay. Also: in the data most compounds retested in dose-response had high values. It is filed as functional. As to conditions: 9.37 µM.

The species named for assay [8] is Homo sapiens. The experiment in a line: To identify inhibition of the IFN signalling (Jak-Stat) pathway via expression of an eGFP reporter gene under the control of an IFN-stimulated response element (ISRE) containing MxA promoter. It is filed as functional. As to conditions: 30 µM.
Assay [9] addresses Shiga toxin 2 (Escherichia coli O157:H7) (UniProt P09385+P09386). Put plainly: E. coli 0.157:H7 Shiga Toxin SOP - stx2 screening assay. It is filed as functional. Particulars: 30 µM.
For assay [10], the target named is T5, Tyrosyl-tRNA synthetase, putative (Trypanosoma cruzi (strain CL Brener)) (UniProt Q4DSP6).
T5 sequence (whole entry): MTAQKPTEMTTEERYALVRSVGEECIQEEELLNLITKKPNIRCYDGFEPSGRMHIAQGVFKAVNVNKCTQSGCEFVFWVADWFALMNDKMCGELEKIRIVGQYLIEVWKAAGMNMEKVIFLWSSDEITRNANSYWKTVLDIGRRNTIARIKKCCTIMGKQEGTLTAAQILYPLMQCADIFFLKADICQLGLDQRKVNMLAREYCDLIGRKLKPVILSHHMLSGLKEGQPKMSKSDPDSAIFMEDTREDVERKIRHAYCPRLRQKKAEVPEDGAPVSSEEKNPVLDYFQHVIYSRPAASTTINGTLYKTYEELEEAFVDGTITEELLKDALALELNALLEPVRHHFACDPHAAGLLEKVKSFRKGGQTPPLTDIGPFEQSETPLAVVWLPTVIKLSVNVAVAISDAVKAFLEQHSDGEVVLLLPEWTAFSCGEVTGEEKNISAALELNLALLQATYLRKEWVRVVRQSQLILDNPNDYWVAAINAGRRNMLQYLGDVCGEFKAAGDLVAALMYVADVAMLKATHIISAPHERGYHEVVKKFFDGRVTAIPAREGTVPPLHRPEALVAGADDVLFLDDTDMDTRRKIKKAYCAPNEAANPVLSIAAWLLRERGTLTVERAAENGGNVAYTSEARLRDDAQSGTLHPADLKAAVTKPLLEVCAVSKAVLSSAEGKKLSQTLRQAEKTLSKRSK
Put plainly: Trypanosoma cruzi tyrosyl tRNA synthetase (TcYRS) _High Tyrosine SOP. Also: in the data most compounds retested in dose-response had high values. It is filed as functional. As to conditions: 30 µM.

Assay [11] has as its target T5, Tyrosyl-tRNA synthetase, putative (Trypanosoma cruzi (strain CL Brener)). The experiment in a line: Trypanosoma cruzi tyrosyl tRNA synthetase (TcYRS) SOP. Type of assay: functional. Particulars: 30 µM.
Assay [12] addresses Chromo domain-containing protein 1 (Saccharomyces cerevisiae (strain ATCC 204508 / S288c) (Baker's yeast)) (UniProt P32657). The experiment in a line: ScCHD-1 Enzyme Inhibition Assay. Also: in the data most compounds retested in dose-response had high values. As to conditions: 30 µM. Type of assay: functional.
Assay [13] concerns the target AMP-activated protein kinase, AMPK (Homo sapiens) (UniProt P54646+O43741+P54619+Q9UGJ0+Q9Y478+Q13131+Q9UGI9). Put plainly: AMP-dependent Kinase enzyme assay. An in vitro enzyme assay that detects ADP turnover that is directly proportional to AMPK activity. This uses naive AMPK that is activated during the assay with MK-8722. As to conditions: 30 µM. It is filed as functional.

Sequence of Chromo domain-containing protein 1 (Saccharomyces cerevisiae (strain ATCC 204508 / S288c) (Baker's yeast)) (P32657 whole entry, the tested form may be a part): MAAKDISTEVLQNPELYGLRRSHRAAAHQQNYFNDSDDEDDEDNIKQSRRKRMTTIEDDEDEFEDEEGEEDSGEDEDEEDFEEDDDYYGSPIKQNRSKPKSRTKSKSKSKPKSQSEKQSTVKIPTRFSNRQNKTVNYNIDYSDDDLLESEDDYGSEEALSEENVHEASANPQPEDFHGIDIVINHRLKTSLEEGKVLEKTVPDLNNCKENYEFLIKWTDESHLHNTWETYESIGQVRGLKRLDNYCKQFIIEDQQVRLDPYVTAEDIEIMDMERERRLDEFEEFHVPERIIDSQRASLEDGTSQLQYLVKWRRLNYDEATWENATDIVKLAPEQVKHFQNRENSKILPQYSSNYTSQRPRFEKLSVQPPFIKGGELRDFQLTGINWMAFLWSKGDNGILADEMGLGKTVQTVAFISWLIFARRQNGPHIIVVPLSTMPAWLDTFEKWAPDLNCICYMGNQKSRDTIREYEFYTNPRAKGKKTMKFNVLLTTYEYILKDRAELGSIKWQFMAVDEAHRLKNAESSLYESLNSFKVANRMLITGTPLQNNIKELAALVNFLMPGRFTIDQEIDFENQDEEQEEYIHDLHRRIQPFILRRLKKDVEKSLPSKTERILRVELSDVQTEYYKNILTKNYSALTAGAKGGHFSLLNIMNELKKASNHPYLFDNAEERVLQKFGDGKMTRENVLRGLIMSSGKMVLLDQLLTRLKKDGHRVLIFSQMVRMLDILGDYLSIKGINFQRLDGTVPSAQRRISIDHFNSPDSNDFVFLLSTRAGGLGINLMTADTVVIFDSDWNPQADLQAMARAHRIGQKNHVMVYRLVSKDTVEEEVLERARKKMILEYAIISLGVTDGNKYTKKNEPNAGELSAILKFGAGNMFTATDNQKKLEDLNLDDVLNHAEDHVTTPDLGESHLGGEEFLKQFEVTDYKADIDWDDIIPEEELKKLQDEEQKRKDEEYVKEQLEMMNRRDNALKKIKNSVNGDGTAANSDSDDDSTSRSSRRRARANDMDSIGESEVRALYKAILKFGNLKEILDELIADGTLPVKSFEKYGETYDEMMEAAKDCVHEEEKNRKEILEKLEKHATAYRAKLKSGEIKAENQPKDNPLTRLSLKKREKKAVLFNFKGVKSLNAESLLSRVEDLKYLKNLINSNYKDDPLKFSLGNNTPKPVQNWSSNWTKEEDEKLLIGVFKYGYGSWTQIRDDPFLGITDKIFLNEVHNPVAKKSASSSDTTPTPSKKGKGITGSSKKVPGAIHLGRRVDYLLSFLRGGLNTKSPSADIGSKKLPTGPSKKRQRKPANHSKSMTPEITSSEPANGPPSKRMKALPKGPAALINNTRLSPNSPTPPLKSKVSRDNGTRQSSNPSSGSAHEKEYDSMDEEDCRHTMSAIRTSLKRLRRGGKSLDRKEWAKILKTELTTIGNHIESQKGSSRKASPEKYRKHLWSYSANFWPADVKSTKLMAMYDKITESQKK
Sequence of Sialic acid-binding Ig-like lectin 9 (Homo sapiens) (Q9Y336 whole entry): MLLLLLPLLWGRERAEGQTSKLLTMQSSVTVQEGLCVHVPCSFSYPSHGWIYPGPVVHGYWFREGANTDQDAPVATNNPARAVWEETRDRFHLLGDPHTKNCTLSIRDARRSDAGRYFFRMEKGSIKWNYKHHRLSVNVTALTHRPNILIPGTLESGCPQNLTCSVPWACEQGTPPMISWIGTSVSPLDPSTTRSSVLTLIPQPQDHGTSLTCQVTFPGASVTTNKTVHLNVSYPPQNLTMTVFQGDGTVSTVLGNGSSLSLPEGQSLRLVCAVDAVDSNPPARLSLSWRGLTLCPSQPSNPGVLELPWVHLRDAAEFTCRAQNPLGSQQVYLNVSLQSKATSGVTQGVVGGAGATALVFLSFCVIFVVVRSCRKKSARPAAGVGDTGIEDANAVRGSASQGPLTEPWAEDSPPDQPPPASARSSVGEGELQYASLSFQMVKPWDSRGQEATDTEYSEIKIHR
Sequence of Protein translocase subunit SecA (Escherichia coli (strain K12)) (P10408 whole entry): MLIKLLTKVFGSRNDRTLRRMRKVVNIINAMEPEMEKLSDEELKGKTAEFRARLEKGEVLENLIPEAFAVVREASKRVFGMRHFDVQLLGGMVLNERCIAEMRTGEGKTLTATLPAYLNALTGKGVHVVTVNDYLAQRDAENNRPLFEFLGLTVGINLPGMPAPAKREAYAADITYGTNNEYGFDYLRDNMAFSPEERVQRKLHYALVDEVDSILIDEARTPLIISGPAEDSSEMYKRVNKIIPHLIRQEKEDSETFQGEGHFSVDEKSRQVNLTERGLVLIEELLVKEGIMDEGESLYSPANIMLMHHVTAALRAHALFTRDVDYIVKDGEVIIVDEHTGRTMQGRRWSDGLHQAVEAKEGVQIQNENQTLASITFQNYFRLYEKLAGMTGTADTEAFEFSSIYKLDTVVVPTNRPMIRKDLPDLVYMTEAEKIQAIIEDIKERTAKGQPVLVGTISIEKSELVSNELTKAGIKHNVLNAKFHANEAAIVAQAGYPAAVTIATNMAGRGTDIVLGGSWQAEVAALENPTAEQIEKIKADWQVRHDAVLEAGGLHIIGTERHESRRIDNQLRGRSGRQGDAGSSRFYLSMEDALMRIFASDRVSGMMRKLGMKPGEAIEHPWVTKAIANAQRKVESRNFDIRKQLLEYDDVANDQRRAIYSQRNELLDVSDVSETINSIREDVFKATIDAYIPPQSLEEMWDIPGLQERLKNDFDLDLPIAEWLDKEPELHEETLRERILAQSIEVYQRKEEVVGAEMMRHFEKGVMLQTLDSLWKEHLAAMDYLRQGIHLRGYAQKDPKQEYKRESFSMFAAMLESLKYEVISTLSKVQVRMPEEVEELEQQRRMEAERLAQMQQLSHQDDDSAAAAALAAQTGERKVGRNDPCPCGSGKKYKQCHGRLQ

On to `COCC(C)NC(=O)c1cn(C(C)(C)C)c2ncccc12` (stereo unspecified), for which the Percent Effect is 0.871% in [1]; 14.7% in [2]; 4.78% in assay [3]; -9.18% in assay [4]; 4.93% in assay [5]; 0.443% in assay [6]. Further, the Percent Effect is 18.2% in [7]; 6.95% in assay [8]; -13.5% in [9]; 0% in [10]; 10% in assay [11]; -22.6% in assay [12].
As to `Cc1nc(NCC2CC2)nc2c1COCC21CCN(C)C1` (stereo unspecified), the Percent Effect in assay [1] was -1.26%; in [2] it was 18.7%; in assay [3], -1.49%; in assay [13], 0.667%; in [4], -4.41%; in assay [5] it was 2.17%. Besides, the Percent Effect stood at 46.4% in assay [6]; 19.1% in [7]; 2.6% in [8]; 2.88% in assay [9]; 4.25% in assay [10]; 16.7% in [11]. In assay [12], the Percent Effect is -6.2%.
Consider `CCN1CCC2(CCC1=O)CN(c1ccnc(SC)n1)CCN2C` (stereo unspecified), for which the Percent Effect in [1] is -7.58%; in assay [2], 5.33%; in assay [3] it was -3.27%; in [13], 2.15%; in assay [4] it was 13%; in assay [5] it was -0.682%. The Percent Effect is 6.25% in assay [6]; 11.2% in assay [7]; 7.14% in assay [8]; 3.83% in assay [10]; 8.64% in assay [11]; -7.61% in [12].
For `CC[C@H]1NCCC[C@]12CCC(=O)N2Cc1ccncc1`, the Percent Effect is -3.12% in assay [1]; 11.7% in assay [2]; 0.865% in [3]; 1.31% in [4]; 0% in assay [5]; 1.37% in assay [6]. In addition, the Percent Effect in assay [7] was -0.772%; in assay [8], -15%; in assay [9] it was -6.09%; in assay [10] it was 5.8%; in assay [11] it was 15%; in [12], -0.792%.
For `COc1ccc(C(=O)C2CCCN(CCCn3cccn3)C2)c(OC)c1` (stereo unspecified), the Percent Effect in assay [1] is -4.85%; in assay [2] it was 5.41%; in assay [3], -0.805%; in assay [4], 13.1%; in assay [5], 7.27%; in assay [6], 25.5%. In addition, the Percent Effect in [7] was 7.71%; in [8], 3.33%; in assay [9], -4.88%; in assay [10], 6.92%; in [11], 17.1%; in assay [12], 77.1%.
